Measured values: PubChem BioAssay (NCATS)
“And” between values parts separate entries of the source, which are not always exact repeats. Identical values can stand only once. Inconclusive results are not listed. Some structures have more than one record in an assay (separate samples or runs), and their calls can disagree. The source made the active and inactive calls. Calls come from the whole dose curve; as a rule, active = well fitted curve in the direction sought with a large enough effect; inconclusive = small, poorly fitted or top-dose-only effect, or another doubt; inactive = no such curve, though single readings can be large; an effect the other way counts as inactive or inconclusive.

Tests used:
[1] = target: Glutathione peroxidase 1 (Homo sapiens) (UniProt P07203); assay: Primary qHTS Assay for Inhibitors of Recombinant Selenoprotein Glutathione Peroxidase 1 (GPX1) (AID 1845191); note: nearly all actives have a fitted effect of over 65% in size
Outline: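 GR-coupled assay: compounds preincubated 30 min at room temperature with GPX1, then reaction started with CHP; final 10 nM GPX1, 1 mM GSH, 0.5 mM CHP, 0.5 mM NADPH, 100 nM GR, 0.01% BSA, pH 7.5 Tris buffer. NADPH fluorescence (340/450 nm) read at 0 and 15 min.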

[2] = target: Phospholipid hydroperoxide glutathione peroxidase GPX4 (Homo sapiens) (UniProt P36969); assay: Primary qHTS Assay for Inhibitors of Recombinant Selenoprotein Glutathione Peroxidase 4 (GPX4) (AID 1845192); note: nearly all actives have a fitted effect of over 65% in size
Outline: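 GR-coupled assay: recombinant GPX4 preincubated 30 min with compound at room temperature; final 200 nM GPX4, 1 mM GSH, 0.5 mM cumene hydroperoxide, 0.5 mM NADPH, 100 nM GR, 0.01% BSA, pH 7.5 Tris. NADPH fluorescence (340/450 nm) read at 0 and 15 min.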

[3] = Quantitative High-Throughput drug screen in 47 multiple myeloma cell lines against the NCATS MIPE library collection: FR4_PLB cell viability assay (AID 1918924; note: nearly all actives have a fitted effect of over 35% in size)
Outline: (§1)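 Myeloma cell lines, 500 cells per well, exposed to MIPE 4.0 library compounds for 48 h at 37C, 5% CO2. Viability from ATP by CellTiter-Glo luminescence; normalised to DMSO (100%) and media-only (0%) wells.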

[4] = Quantitative High-Throughput drug screen in 47 multiple myeloma cell lines against the NCATS MIPE library collection: Delta47_JCRB cell viability assay (AID 1918925; note: nearly all actives have a fitted effect of over 45% in size)
Outline: (§2)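 CellTiter-Glo ATP luminescence gave viability after 48 h compound treatment at 37C of 500 multiple myeloma cells per well. Normalisation used DMSO-only wells as 100% and media-only wells as 0% viability; primary qHTS of approved and investigational drugs.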

[5] = Quantitative High-Throughput drug screen in 47 multiple myeloma cell lines against the NCATS MIPE library collection: AMO1_DSMZ cell viability assay (AID 1918927; note: nearly all actives have a fitted effect of over 30% in size)
Outline: as §2

[6] = Quantitative High-Throughput drug screen in 47 multiple myeloma cell lines against the NCATS MIPE library collection: ARD_JJKsccE7 cell viability assay (AID 1918929)
Outline: as §2

[7] = Quantitative High-Throughput drug screen in 47 multiple myeloma cell lines against the NCATS MIPE library collection: Karpas620_DSMZ cell viability assay (AID 1918959); note: nearly all actives have a fitted effect of over 30% in size
Outline: as §1

[8] = Quantitative High-Throughput drug screen in 47 multiple myeloma cell lines against the NCATS MIPE library collection: KMM1_JCRB cell viability assay (AID 1918960); note: nearly all actives have a fitted effect of over 30% in size
Outline: (§3)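 Here, 48 h treatment with MIPE 4.0 agents at 37 °C preceded an ATP luminescence read. Plating density was 500 cells per well.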

[9] = Quantitative High-Throughput drug screen in 47 multiple myeloma cell lines against the NCATS MIPE library collection: Karpas417_ECACC cell viability assay (AID 1918961); conditions: Karpas417 myeloma viability, CellTiter-Glo ATP luminescence, 48 h; viability (% of DMSO): at 45.8 µM (top of the series)
Outline: as §1

[10] = Quantitative High-Throughput drug screen in 47 multiple myeloma cell lines against the NCATS MIPE library collection: JIM3_ECACC cell viability assay (AID 1918963; note: nearly all actives have a fitted effect of over 35% in size)
Outline: as §1

[11] = Quantitative High-Throughput drug screen in 47 multiple myeloma cell lines against the NCATS MIPE library collection: JIM1_ECACC cell viability assay (AID 1918964)
Outline: as §2

[12] = Quantitative High-Throughput drug screen in 47 multiple myeloma cell lines against the NCATS MIPE library collection: INA6_PLB cell viability assay (AID 1918965; note: nearly all actives have a fitted effect of over 55% in size)
Outline: as §1

[13] = Quantitative High-Throughput drug screen in 47 multiple myeloma cell lines against the NCATS MIPE library collection: H1112_PLB cell viability assay (AID 1918967; note: nearly all actives have a fitted effect of over 30% in size)
Outline: as §2

[14] = Quantitative High-Throughput drug screen in 47 multiple myeloma cell lines against the NCATS MIPE library collection: Karpas25_ECACC cell viability assay (AID 1918968; note: nearly all actives have a fitted effect of over 35% in size)
Outline: as §2

[15] = Quantitative High-Throughput drug screen in 47 multiple myeloma cell lines against the NCATS MIPE library collection: EJM_DSMZ cell viability assay (AID 1918926; note: nearly all actives have a fitted effect of over 30% in size)
Outline: as §2

[16] = Quantitative High-Throughput drug screen in 47 multiple myeloma cell lines against the NCATS MIPE library collection: ARP1_JJKsccF8 cell viability assay (AID 1918928; note: nearly all actives have a fitted effect of over 40% in size)
Outline: as §3

[17] = Quantitative High-Throughput drug screen in 47 multiple myeloma cell lines against the NCATS MIPE library collection: KHM11_PLB cell viability assay (AID 1918962); note: nearly all actives have a fitted effect of over 35% in size
Outline: as §1

[18] = Quantitative High-Throughput drug screen in 47 multiple myeloma cell lines against the NCATS MIPE library collection: JJN3_DSMZ cell viability assay (AID 1918966; note: nearly all actives have a fitted effect of over 50% in size)
Outline: as §2

Measured: Potency
Potency is the fitted concentration of half-maximal effect.

Phospholipid hydroperoxide glutathione peroxidase GPX4 (Homo sapiens), sequence (P36969 whole entry, looked up): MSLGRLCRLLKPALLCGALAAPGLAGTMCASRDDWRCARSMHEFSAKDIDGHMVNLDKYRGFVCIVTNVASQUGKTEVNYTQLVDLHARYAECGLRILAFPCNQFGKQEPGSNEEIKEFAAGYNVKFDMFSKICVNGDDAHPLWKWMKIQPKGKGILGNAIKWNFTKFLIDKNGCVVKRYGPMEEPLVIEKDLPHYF
Glutathione peroxidase 1 (Homo sapiens), sequence (P07203 whole entry, looked up): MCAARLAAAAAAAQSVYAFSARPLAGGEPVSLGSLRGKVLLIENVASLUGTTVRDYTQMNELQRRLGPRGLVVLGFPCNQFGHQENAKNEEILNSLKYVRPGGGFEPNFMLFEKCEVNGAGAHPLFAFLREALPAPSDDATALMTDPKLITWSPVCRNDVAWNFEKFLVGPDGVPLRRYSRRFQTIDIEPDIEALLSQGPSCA

Cc1cc(O)c2c(c1)C(=O)c1cc(O)cc(O)c1C2=O
active: [3] 0.418 µM | [14] 2.09 µM
inactive: [1] | [2] | [4] | [5] | [6] | [7] | [8] | [9] | [10] | [11] | [12] | [13]

O=C1c2c(O)cc(O)cc2OC(c2ccc(O)c(O)c2)C1O (stereo not given)
inactive: [1] | [2] | [3] | [15] | [5] | [16] | [7] | [8] | [10] | [11] | [12] | [13]

Cc1nc2n(c(=O)c1CCN1CCC(c3noc4cc(F)ccc34)CC1)CCCC2
inactive: [1] | [2] | [3] | [15] | [5] | [16] | [6] | [7] | [8] | [9] | [17] | [10] | [13]

CN(C)CCc1c[nH]c2ccc(Cn3cncn3)cc12
active: [12] 1.66 µM
inactive: [1] | [2] | [3] | [4] | [15] | [16] | [10] | [13] | [14]

CC(S)C(=O)NCC(=O)O (stereo not given)
active: [6] 2.64 µM | [14] 1.87 µM
inactive: [1] | [2] | [3] | [15] | [5] | [16] | [9] | [10] | [11] | [18]

CN(C)c1ccc2nc3ccc(=[N+](C)C)cc-3sc2c1
active: [3] 1.87 µM | [15] 0.469 µM | [5] 8.33 µM | [16] 1.66 µM | [6] 13.2 µM | [7] 3.72 µM | [8] 2.35 µM | [9] 6.62 µM | [17] 4.18 µM | [10] 2.35 µM | [11] 9.35 µM | [18] 0.662 µM | [13] 8.33 µM | [14] 0.662 µM
inactive: [1] | [2]

Oc1ccc2ccccc2c1SSc1c(O)ccc2ccccc12
active: [3] 20.9 µM | [4] 16.6 µM | [5] 20.9 µM | [16] 23.5 µM | [6] 16.6 µM | [7] 10.5 µM | [8] 23.5 µM | [17] 20.9 µM | [10] 18.7 µM | [11] 14.8 µM | [18] 7.43 µM | [13] 11.8 µM | [14] 8.33 µM
inactive: [1] | [2]

Cc1ncc([N+](=O)[O-])n1CC(C)O (stereo not given)
active: [14] 11.8 µM
inactive: [1] | [2] | [3] | [15] | [5] | [16] | [6] | [7] | [8]

Cc1cccc(C#Cc2ccccc2)n1
active: [16] 20.9 µM
inactive: [1] | [2] | [3] | [4] | [15] | [5] | [7] | [8] | [10] | [13] | [14]

O=C1c2ccccc2-c2n[nH]c3cccc1c23
inactive: [1] | [2] | [3] | [7] | [10] | [13]
active: [15] 0.0017 µM | [5] 20.9 µM | [6] 1.18 µM | [12] 20.9 µM

Nc1nc(Cl)nc2c1ncn2[C@H]1C[C@H](O)[C@@H](CO)O1
active: [3] 3.72 µM | [4] 0.235 µM | [5] 0.187 µM | [17] 1.05 µM | [10] 0.526 µM | [11] 2.35 µM | [12] 0.935 µM
inactive: [1] | [2]

CC(C)(S)[C@@H](N)C(=O)O
inactive: [1] inactive [at 4.49 µM] | [2] inactive [at 4.52 µM] | [3] | [15] | [5] | [16] | [6] | [7] | [10] | [11] | [18] | [13]

Nc1ccn([C@@H]2O[C@H](CO)[C@@H](O)C2O)c(=O)n1 (stereo not given in full)
active: [6] 8.33 µM | [11] 4.18 µM | [14] 1.48 µM
inactive: [1] | [2] | [3] | [4] | [15] | [5] | [7] | [8] | [9] | [10]

CCN(CC)C(=S)SSC(=S)N(CC)CC
inactive: [1] | [2]
active: [3] 0.0074 µM | [15] 0.0066 µM | [5] 0.0372 µM | [16] 0.0235 µM | [10] 0.001 µM | [12] 0.001 µM | [18] 0.0166 µM | [13] 0.001 µM | [14] 0.001 µM

NNc1nncc2ccccc12
inactive: [1] | [2] | [3] | [16] | [6] | [7] | [8] | [10] | [13]

Cc1ccc(C)c(OCCCC(C)(C)C(=O)O)c1
inactive: [1] | [2] | [3] | [16] | [18]

Cc1ccc(S(=O)(=O)NC(=O)NN2CC3CCCC3C2)cc1 (stereo not given)
inactive: [1] | [2]
active: [4] 18.7 µM | [5] 23.5 µM | [16] 26.4 µM | [6] 26.4 µM | [8] 23.5 µM | [10] 23.5 µM | [18] 23.5 µM

Nc1nc(OCc2ccccc2)c2[nH]cnc2n1
inactive: [1] | [2] | [3] | [15] | [7] | [17] | [13]
active: [16] 20.9 µM | [9] 16.6 µM | [10] 13.2 µM | [12] 18.7 µM | [14] 16.6 µM

CCc1nc(N)nc(N)c1-c1ccc(Cl)cc1
inactive: [1] | [2] | [4] | [15] | [7] | [17] | [11]
active: [5] 1.48 µM | [10] 2.35 µM

Cc1cccc(CN2CCN(C(c3ccccc3)c3ccc(Cl)cc3)CC2)c1 (stereo not given)
inactive: [1] | [2] | [3] | [9] | [11]
active: [15] 18.7 µM | [6] 26.4 µM | [18] 23.5 µM | [13] 23.5 µM | [14] 23.5 µM

COc1cc2c(cc1OC)C1CC(=O)C(CC(C)C)CN1CC2 (stereo not given)
inactive: [1] | [2] | [3] | [15] | [6] | [7] | [8] | [9] | [17] | [10] | [11] | [13] | [14]

NS(=O)(=O)c1cc(C(=O)O)c(NCc2ccco2)cc1Cl
inactive: [1] | [2] | [3] | [15] | [16] | [7] | [8] | [10] | [11] | [13] | [14]

COCCCN1CCC(NC(=O)c2cc(Cl)c(N)c3c2OCC3)CC1
inactive: [1] | [2]
active: [4] 18.7 µM | [5] 14.8 µM | [6] 20.9 µM | [8] 20.9 µM | [10] 18.7 µM | [11] 16.6 µM | [12] 18.7 µM

CC1=C(C)C(=O)C(C(CCCCCC(=O)O)c2ccccc2)=C(C)C1=O (stereo not given)
inactive: [1] | [3] | [15] | [7] | [13]
active: [2] 11.2 µM

COC1=C(OC)C(=O)C(CCCCCCCCCCO)=C(C)C1=O
inactive and 7.28 µM (active): [1]
inactive: [2] | [15]
active: [5] 10.5 µM | [16] 23.5 µM | [6] 20.9 µM | [7] 11.8 µM | [8] 18.7 µM | [17] 26.4 µM | [10] 18.7 µM | [12] 18.7 µM | [18] 18.7 µM

O=c1oc2cc(O)ccc2s1
active: [5] 23.5 µM | [14] 7.43 µM
inactive: [1] | [2] | [3] | [15] | [10] | [13]

CNC[C@H](O)c1ccc(O)c(O)c1
active: [3] 9.59 µM | [16] 15.2 µM | [10] 38.2 µM | [18] 13.6 µM | [14] 5.4 µM
inactive: [1] | [2] | [5] | [6] | [7] | [8] | [17] | [13]
